TRHR agonist = qHTS for Small Molecule Agonists and Allosteric Enhancers of Human TRH Receptor: Primary Screen for Agonists; TRHR cells, calcium flux fluo-8, FDSS agonist mode; activation, % at 2 µM; Thyrotropin-releasing hormone receptor (Homo sapiens), P34981; hit rate 0.18% among 360,000; note: 0% is about no effect
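Read-out: compound-evoked intracellular calcium rise in TRHR cells, fluo-8 dye, kinetic FDSS fluorescence at 1 s/cycle following a 10-cycle baseline. Cells cultured overnight before dye loading (30 min–1.5 h, RT).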
TRHR enhancer = qHTS for Small Molecule Agonists and Allosteric Enhancers of Human TRH Receptor: Primary Screen for Enhancers | Thyrotropin-releasing hormone receptor (Homo sapiens), P34981 | TRHR cells, fluo-8 calcium fluorescence, EC20 TRH enhancement | enhancement, % at 2 µM | hit rate 0.66% among 360,000 | AID 493056, 2011; in the data active = enhancement above about 30%; note: 0% is about no effect
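TRHR-expressing cells loaded with fluo-8 calcium dye were read kinetically (ex 480/em 530) during compound addition, then stimulated with an EC20 of TRH (10 nM final). Enhancement of the Gq-mediated intracellular calcium response was scored.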
D1 antagonist = Antagonist of Human D 1 Dopamine Receptor: qHTS. D(1A) dopamine receptor (Homo sapiens), P21728. AID 504652, 2011. activity change, negative = inhibition, % at 10 µM. hit rate 3.2% among 360,000. HEK293 TREx D1 cells, calcium flux, dopamine EC80; stronger effect = lower value; in the data active = activity change below about -30%; note: % is set by controls: 0 for no effect and ±100 for the full control effect
Target sequence (P21728 whole entry, looked up): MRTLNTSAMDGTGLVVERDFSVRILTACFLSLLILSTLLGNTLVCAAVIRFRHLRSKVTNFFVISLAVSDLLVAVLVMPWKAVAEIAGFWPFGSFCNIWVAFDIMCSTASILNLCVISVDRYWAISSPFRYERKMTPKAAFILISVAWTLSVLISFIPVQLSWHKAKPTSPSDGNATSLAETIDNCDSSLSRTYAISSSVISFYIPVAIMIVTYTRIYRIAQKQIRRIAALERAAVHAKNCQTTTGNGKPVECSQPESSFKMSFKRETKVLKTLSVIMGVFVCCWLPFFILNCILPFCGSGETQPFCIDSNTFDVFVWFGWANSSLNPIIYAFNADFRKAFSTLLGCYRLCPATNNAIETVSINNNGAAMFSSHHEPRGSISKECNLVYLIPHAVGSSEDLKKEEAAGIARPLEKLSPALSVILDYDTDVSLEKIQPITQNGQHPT
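Inducible Hek293 Trex D1 cells (tetracycline, overnight, 30 C). Calcium dye 30–90 min RT. Antagonist mode: EC80 dopamine added after 180 s compound read.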
D1 agonist = Allosteric Agonists of the Human D1 Dopamine Receptor: qHTS; HEK293 T-REx D1 cells, calcium flux, agonist mode; activation, % at 2 µM; hit rate 1% among 360,000; note: 0% is about no effect
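Agonism was scored from calcium flux recorded over 180 s (1 read/s) after pintool compound addition, following a 10-cycle baseline. Cells were inducible force-coupled HEK293 TREx D1, plated overnight at 30 C and loaded with no-wash calcium dye.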
D1 PAM = Potentiators of Human D1 Dopamine Receptor: qHTS; D(1A) dopamine receptor (Homo sapiens), P21728; HEK293 TREx D1 cells, calcium flux, dopamine EC20 potentiation; potentiation, % at 10 µM; hit rate 0.036% among 360,000; AID 504651, 2011; in the data active = potentiation above about 30%; note: 0% is about no effect
* hit, by the source's call; . = not tested or not shown; ! = not active in a repeat. Hits are enriched below; roughly 4.7% of the tested compounds scored in any of these assays. Cut-off read from the data, not from the text of the source, unless noted: active = activation above about 30%; inactive = the rest.

SMILES	TRHR agonist	TRHR enhancer	D1 antagonist	D1 agonist	D1 PAM
COCCn1c(=NC(=O)CSCC(=O)N2CCOCC2)sc2ccccc21	0	1	-46*	0	-5
Cc1cc(C)cc(NS(=O)(=O)c2ccc(N3CCCCS3(=O)=O)cc2)c1	1	-2	-11	8	0
O=C(NC1CCN(C(=O)Nc2ccc(F)cc2)CC1)c1ccc(F)cc1	-1	39*	-22	5	-1
O/C(=C\c1ccc2ccccc2n1)c1ccc(O)cc1O	16	4	12	71*	-4
COc1ccc(N2CCN(C(=O)CCc3c(C)nc4cc(-c5ccc(Cl)cc5)nn4c3C)CC2)cc1	0	0	-39*	1	-7
CCCN1CCN(CCCNC(=O)Cn2c(-c3cccs3)cc3ccccc32)CC1	0	-1	-4	6	0
Fc1cc2[nH]c(=S)[nH]c2cc1Cl	-1	-6	-41*	2	-4
COc1ccccc1C(=O)COC(=O)C(CCSC)NC(=O)COc1ccccc1 (centres undefined)	0	30*	9	4	-4
O=C(Nc1nnc(-c2cccs2)o1)c1cccc(C(F)(F)F)c1	-1	7	-50*	26	.
Cc1cccc(C)c1OCC(O)CNC(C)c1ccccc1 (centres undefined)	1	6	28	29	-2
O=C(NC1=NCCS1)c1cccc(S(=O)(=O)N2CCCCC2)c1	0	21	-34*	-1	-2
COc1cc(/C=C/C(=O)/C=C(O)/C=C/c2ccc(O)c(OC)c2)ccc1O	58*	-8	-16	262*	-2
COc1ccc(N2CCN(C(=O)C(=O)c3cn(CC(=O)N4CCCCCC4)c4ccccc34)CC2)cc1	0	-4	-58*	1	-6
CC1(Cc2cn(CCC#N)c3ccccc23)OCCO1	0	1	5	3	7
Cc1cccc(-c2c3c(=O)n(C)c(=O)n(C)c3c3c(C)nc4ccccc4n23)c1	0	27	-3	5	-4
COc1ccc(/C=C/C(=O)NCc2cccnc2)cc1	-1	-5	-40*	-1	-6
CCCCCSc1nnc2c(n1)OC(CC)Nc1ccc(Br)cc1-2 (centres undefined)	0	-6	-18	1	-3
CCN(CC)C(=O)CS(=O)(=O)CC(=O)Nc1cc(OCCOC)c(Cl)cc1Cl	-1	-1	-55*	1	1
O=C(c1ccccc1)c1nn(-c2cccc(Cl)c2)c2nc(-c3ccccc3)cc(=O)n12	-2	6	-74*	1	1
CC(C)CN(C(=O)CN1CCN(c2cccc(Cl)c2)CC1)c1c(N)n(CC(C)C)c(=O)[nH]c1=O	0	0	-7	1	7
CCC(C)NC(=O)c1ccc(NS(=O)(=O)c2ccc3[nH]c(=O)[nH]c3c2)cc1 (centres undefined)	0	-2	-33*	1	-3
O=C(CCCSc1nnnn1-c1cccc2ccccc12)c1ccc(F)cc1	0	5	-47*	62*	-6
CCOc1ccc(NC(=O)CSc2nnc(Cn3cnc([N+](=O)[O-])n3)n2C)cc1	0	1	5	1	1
O=C1c2ccccc2C(=O)N1Cc1ccccn1	1	2	-37*	2	-6
C=CCC1NS(=O)(=O)OC(COC)C1C (centres undefined)	0	0	3	1	7
SMILES	TRHR agonist	TRHR enhancer	D1 antagonist	D1 agonist	D1 PAM
Cc1ccc(Cl)cc1NS(=O)(=O)c1ccc(-n2cccn2)cc1	0	0	-30*	13	-10
Cc1ccc(NC(=O)C2CCN(S(=O)(=O)c3ccc4c(c3)NC(=O)C(C)S4)CC2)cc1C (centres undefined)	0	-3	-27	7	7
CN1CCN(CC(=O)Nc2cc(N(C)C)nc3ccccc23)CC1	0	-2	-31*	3	-9
O=C1c2cccc3c([N+](=O)[O-])ccc(c23)C(=O)N1Cc1cccnc1	9	-9	-40*	13	2
CCCCCC(O)CCc1n[nH]c(=S)n1-c1ccccc1 (centres undefined)	0	2	11	1	-1
O=[N+]([O-])c1cc(S(=O)(=O)N2CCOCC2)ccc1N1CCCC1	-1	8	-31*	1	6
Cn1cccc1C(=O)NCC(c1ccco1)N1CCCCC1 (centres undefined)	3	-6	6	2	5
COc1ccc([N+](=O)[O-])cc1/C=N/NC(=O)CNC(=O)C(c1ccccc1)c1ccccc1	-1	-5	-32*	2	-8
Cc1c(C(=O)NCC2COc3ccccc3O2)oc2ccc(S(=O)(=O)N3CCOCC3)cc12 (centres undefined)	2	-1	1	7	-2
Cc1cc(Cl)cc(Cl)c1OCCN1CCCC1	0	7	-31*	3	0
COc1ccc(N2CCN(C(=O)CCc3c(C)nc4cc(-c5ccc(OC)cc5OC)nn4c3C)CC2)cc1	0	-13	2	2	-1
O=C(O)c1ccccc1N/N=C/c1c(Sc2nnnn2-c2ccccc2)nc2ccccn2c1=O	22	8	-43*	20	-5
O=C(Nc1ccccc1)Nc1ccc2snnc2c1	3	-7	-52*	25	-5
CSc1ccccc1NC(=O)CN(C)Cc1ccc(Br)cc1	0	-3	13	8	-6
COc1ccc(C(C#N)N2CCC(c3ccccc3)=N2)cc1 (centres undefined)	1	1	-1	0	-3
Cc1nc2scc(C)n2c(=O)c1S(=O)(=O)N1CCN(c2ccccc2)CC1	0	-1	-4	-4	-3
c1ccc(-c2cncn2-c2ccccc2)cc1	0	3	-15	3	3
CC1CN(C(=O)CCC(=O)NCc2cccs2)c2cc(Cl)ccc2O1 (centres undefined)	-1	8	-1	4	4
CC1CC(C)CN(CCCNC(=O)c2cc3c(s2)-c2ccccc2OC3)C1 (centres undefined)	2	9	1	7	-2
CC(=O)Nc1ccc(S(=O)(=O)NCCOc2ccc(Cl)cc2C)cc1	1	12	-14	6	2
CCN1C(=O)[C@@H]2[C@@H](c3ccc(SC4CCCCC4)cc3)N3CCC[C@@]3(C(=O)OC)[C@@H]2C1=O	0	-4	7	-2	-5
CC(/C=C\c1cccnc1)=C/C(=O)O	1	-3	-62*!	3	-10

Screening results: PubChem BioAssay, National Center for Advancing Translational Sciences (NCATS)
